HttQ103 aggreg: reduces HttQ103-GFP aggregates in PC12 cells; PC12 HttQ103-GFP aggregates, Acumen cytometry, 40 h; Potency, µM (highest dose often 46.1 µM), inactives show at the top dose activity change, negative = inhibition, actives largely listed as inhibitors; 220,000 compounds, 1.1% hits; AID 1688; note: potency is the fitted concentration of half-maximal effect; % is set by controls: 0 for no effect and ±100 for the full control effect; nearly all actives have a fitted effect of over 60% in size
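PC12 cells stably carrying ecdysone-inducible HTT exon 1 Q103–GFP were induced with tebufenozide (100 nM final) and treated with library compounds in titration. GFP aggregates in lysates were counted by laser scanning cytometry.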
PNC assembly inh: perinucleolar compartment assembly inhibition; PC3M PTB-GFP, PNC prevalence imaging, 16 h; hits give low values; activity change (PNC), negative = inhibition, % at 10 µM; 140,000 compounds, 3.1% hits;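 active = readout at or below -70, meaning at least 70% loss of cells showing the perinucleolar compartment, a nuclear body marking cancer cells; inconclusive = readout between -30 and a set limit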;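 note: plate controls were DMSO wells for no effect and camptothecin positive control wells for full effect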
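Read-out is percentage of cells bearing a perinucleolar compartment, from automated 20x imaging of fixed, Hoechst-stained PC3M PTB-GFP cells. Cells were seeded 4 h, then exposed 16 h to compound (23 nl of library stock) in duplicate plates.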
IMPase cell inh: membrane-permeable compound that blocks inositol monophosphatase | 120,000 tested, under 10 active | CHO-M1 cells, IP1 accumulation, HTRF TR-FRET ratio | inhibition (IP1 accumulation), % at 46.1 µM | AID 901; active = well fitted curve in the direction sought with a large enough effect in the signal ratio, not every such curve was filed as active; inconclusive = small, poorly fitted or top-dose-only effect, or a change in a side signal; inactive = no such curve, though single readings can be large or run the other way; the % refers to the signal ratio;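 note: cells stimulated with carbachol in lithium chloride buffer; plate controls were DMSO basal wells for no effect and reference inhibitor wells for full effect; higher means more IMPase inhibition seen as more IP1 and lower FRET ratio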
Target sequence (P97697 whole entry, looked up): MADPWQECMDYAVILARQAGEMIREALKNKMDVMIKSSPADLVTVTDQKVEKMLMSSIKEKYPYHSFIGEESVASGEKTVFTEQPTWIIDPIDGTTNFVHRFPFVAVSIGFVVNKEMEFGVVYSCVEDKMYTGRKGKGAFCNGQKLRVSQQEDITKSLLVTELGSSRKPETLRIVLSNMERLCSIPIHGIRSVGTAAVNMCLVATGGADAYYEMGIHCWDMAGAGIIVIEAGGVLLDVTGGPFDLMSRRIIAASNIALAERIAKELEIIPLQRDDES
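Cellular IMPase inhibition is scored as a rise in cytosolic IP1, detected by competitive TR-FRET between d2-labelled IP1 and a europium anti-IP1 antibody. M1-expressing CHO cells were stimulated with carbachol for 30 min at 37C, with lithium (50 mM LiCl) present in the buffer.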
HTT cytoprotect: Huntington cell model cytoprotection by ATP luminescence; 230,000 compounds, 0.14% hits; Potency, µM (highest dose often 56.4 µM), without a hit: cytoprotection (ATP increase), most hits filed as activators; PC12 HTT-Q103 induced, cytoprotection, ATP luminescence, 40 h; note: potency is the fitted concentration of half-maximal effect; % of control where 0% means no effect; nearly all actives have a fitted effect of over 45% in size
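Stable PC12 Q103-GFP cells in serum-supplemented, phenol red-free DMEM; induction by tebufenozide at 100 nM final; compound dose series; cell viability quantified luminescently from ATP.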
12-hLO inh: 12-hLO (ALOX12) enzyme inhibition; purified 12-hLO, xylenol orange hydroperoxide absorbance; Potency, µM (top dose mostly 57.1 µM), without a hit: at the top dose activity change, negative = inhibition, most hits filed as inhibitors; 150,000 compounds, 0.12% hits; AID 1452; note: potency is the fitted concentration of half-maximal effect; % is set by controls: 0 for no effect and ±100 for the full control effect; nearly all actives have a fitted effect of over 55% in size
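Xylenol orange chromogenic assay: hydroperoxide from 12hLO oxidises Fe(II), giving red-shifted Fe(III)-XO absorbance. Conditions: 150 nM enzyme, 40 uM arachidonic acid, 25 mM Hepes pH 7.0, 0.01% Triton X-100, 30 min, room temperature.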
NPSR antagonist: antagonists of human neuropeptide S receptor cAMP signaling; CHO-NPSR cells, cAMP TR-FRET, antagonist mode; AID 1461; 220,000 compounds, 1% hits; Potency, µM (doses to about 38.3 µM), without a hit: at the top dose activity change, negative = inhibition, actives largely listed as inhibitors; note: potency is the fitted concentration of half-maximal effect; % is set by controls: 0 for no effect and ±100 for the full control effect; nearly all actives have a fitted effect of over 50% in size
Target sequence (Q6W5P4 whole entry, looked up): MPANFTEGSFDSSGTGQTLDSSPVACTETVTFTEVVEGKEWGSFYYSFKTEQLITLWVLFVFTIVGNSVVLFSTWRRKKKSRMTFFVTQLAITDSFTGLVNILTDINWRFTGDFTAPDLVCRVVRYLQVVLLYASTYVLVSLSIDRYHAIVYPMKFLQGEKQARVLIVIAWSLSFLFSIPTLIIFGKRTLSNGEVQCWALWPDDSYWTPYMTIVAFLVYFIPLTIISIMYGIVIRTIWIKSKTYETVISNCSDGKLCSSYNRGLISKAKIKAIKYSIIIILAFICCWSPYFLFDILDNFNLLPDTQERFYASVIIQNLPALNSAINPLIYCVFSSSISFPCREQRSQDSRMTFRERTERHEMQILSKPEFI
* hit, by the source's call; u = inconclusive; x = no result shown; ! = a repeat was not active; [ ] = dose if it differs, or a comment. Most compounds without a hit are left out; they make up all but 3.3% or so of the library. Unless noted, calls come from the whole dose curve; as a rule, active = well fitted curve in the direction sought with a large enough effect; inconclusive = small, poorly fitted or top-dose-only effect, or another doubt; inactive = no such curve, though single readings can be large; an effect the other way counts as inactive or inconclusive.

SMILES	HttQ103 aggreg	PNC assembly inh	IMPase cell inh	HTT cytoprotect	12-hLO inh	NPSR antagonist
COc1cc(C(=O)CSc2nncn2C)cc(OC)c1OC	-9%[9.22 µM]	-111*	2	1%	-5%	2%[46.1 µM]
CCCCCCCCCCC(C)(C)C(=O)Nc1c(OC)cc(OC)cc1OC	x	x	x	-46%	-2%	x
Cc1ccc(-n2[nH]c(C)c(/C=N/NC(=O)c3ccc([N+](=O)[O-])cc3)c2=O)c(C)c1	13µM*	x	x	-134%	x	-49%
O=C(Nc1ncnc2sc3c(c12)CCCCC3)c1ccco1	4%	-124*	10	5%[10 µM]	2%	u
Cc1cc2c(ncn2C)c(NS(=O)(=O)c2ccccc2Cl)c1C	26%	-83*	-3[1.84 µM]	2%[10 µM]	2%	14%[46.1 µM]
O=C(Cc1cccs1)Nc1nc2c(s1)CCCC2	3.2µM*	-113*	0	-28%[0.074 µM]	-3%	-12%[46.1 µM]
CC1(C)Cc2ccccc2C(NNC(=O)c2ccccn2)=N1	18µM*	34	3	-46%	-1%	-13%[46.1 µM]
O=C1ON=C(c2cccc([N+](=O)[O-])c2)/C1=C/c1ccc(O)cc1	8%	x	x	-44%	x	10µM*
CCOc1ccc(CCNc2ccc3nnc(-c4ccccc4)n3n2)cc1OCC	19%	-119*	x	x	1%	0%
CC12CC3CC(C)(C1)CC(Nc1nc(N4CCOCC4)nc4ccccc14)(C3)C2	10%[9.22 µM]	x	x	1%[10 µM]	x	u
O=S(=O)(c1ccc2c(c1)OCCO2)N1CCC(n2nnc3cc(C(F)(F)F)ccc32)CC1	10µM*	-4	-1	-14%[10 µM]	-4%	-10%[7.67 µM]
CC(C)(C)c1ccc(C(=O)NN2C(=O)CSC2=S)cc1	-14%[9.22 µM]	x	x	-4%[10 µM]	x	-12%
COc1cccc([C@@H]2Oc3ccc(OC)cc3/C(=N/O[C@@H](C)CN3CCCc4nc(C)c(C)cc43)[C@@H]2O)c1	x	x	x	-17%[10 µM]	x	x
C/C(=C\C1CCCCC1)C(NC(=O)c1ccc(C(F)(F)F)cc1)c1ccc(-c2ccccc2)cc1 (stereo not drawn)	x	x	x	-47%	-1%	x
CCNC(=S)NNC(=O)c1ccccc1Cl	0%	-81*	x	x	0%	11%
COC(=O)CSc1ncnc2c1sc1nc(-c3ccco3)c3c(c12)CC(C)(C)OC3	-4%	24	-4	14%[10 µM]	-9%	-2%[46.1 µM]
CC(C)c1nc(SCC(=O)Nc2nc3c(s2)CCCC3)c2ccccc2n1	-9%	u	6[1.84 µM]	37%[10 µM]	-8%	-20%[46.1 µM]
COc1ccc(NC(=O)Nc2nnc(-c3ccncc3)s2)cc1	20µM*	x	x	-23%	x	-10%
COc1cc(C(=O)NC(=S)Nc2ccc(NC(=O)c3ccco3)cc2)cc(OC)c1OC	6%	59	x	-6%[10 µM]	-9%	18%
C#C[C@]1(OC(C)=O)CC[C@H]2[C@@H]3CCC4=C/C(=N/O)CC[C@@H]4[C@H]3CC[C@@]21CC	-17%	x	x	-16%	x	x
CCC(C)Oc1cc(-c2ccnc(Nc3cccc(Cl)c3)n2)ccn1 (stereo not drawn)	-18%[9.22 µM]	x	x	25%[10 µM]	x	-35%
Cc1ccc(NS(=O)(=O)c2ccc(-c3csc(C)n3)s2)c(C)c1	-8%[9.22 µM]	x	x	2%[10 µM]	x	-3%
Clc1ccc(OCCSCc2nc3ccccc3[nH]2)cc1	7.1µM*	-8	-2	14%[10 µM]	2%	14%[46.1 µM]
CC1(c2nnc(-c3ccncc3)o2)CC(c2ccc([N+](=O)[O-])cc2)=NO1 (stereo not drawn)	-2%[9.22 µM]	x	x	u	x	7%
COc1ccc(-n2c(C)c(C(C)=O)c3cc(OC(=O)c4ccc(C)cc4)ccc32)cc1	x	x	0	x	x	x
SMILES	HttQ103 aggreg	PNC assembly inh	IMPase cell inh	HTT cytoprotect	12-hLO inh	NPSR antagonist
Clc1ccc2[nH]c3c(N4CCC5(CC4)OCCO5)ncnc3c2c1	8.9µM*	-26	-13	-98%	-7%	u
CCCOC(=O)c1ccc(Oc2c(-c3ccc(OCC)cc3O)n[nH]c2C)cc1	u	u	16	-1%[0.074 µM]	u	u
O=C(O)c1ccccc1C(=O)c1ccc(Oc2ccccc2)cc1	-1%	-85*	x	x	7%	-10%
O=C(C[n+]1ccccc1)c1ccc(-c2ccccc2)cc1	-11%	x	x	u	x	15%
CC1CC[C@@]23CCC4(C)[C@@]5(C)CCC6C(C)(C)C(=O)CC[C@@]6(C)C5C=C[C@@]4(OC2=O)C3C1C (stereo partly drawn)	x	x	x	x	2%	x
COc1ccc(C(C(=O)OCCN(C)C)c2ccccc2)cc1 (stereo not drawn)	-14%	-15	14	-30%	-2%	9%[46.1 µM]
CN1/C(=C/C=C(/C#N)C(N)=O)C(C)(C)c2ccccc21	-8%	-85*	7	-60%	-19%	-6%[46.1 µM]
CSc1nc2ccc(NS(=O)(=O)c3c(Cl)cccc3Cl)cc2s1	3%	-4	x	9%[10 µM]	-6%	9%
CC1=C(/C=C/C(C)=C/C=C/C(C)=C\CO)C(C)(C)CCC1	x	x	x	7%	x	x
C=CCN1c2ccccc2[C@]23C[C@@H](C(=O)OC)N(S(=O)(=O)c4ccc(C(F)(F)F)cc4)C2=NC(C(=O)OC)=C(C(=O)OC)[C@H]13	x	x	x	38%[10 µM]	1%[11.4 µM]	x
Cc1c(Cl)cccc1NC(=O)Cn1nnc2sc3c(c2c1=O)CCCC3	x	x	-9	x	x	x
O=C(CSc1nnc(SCc2cccc3ccccc23)s1)N/N=C/c1c[nH]c2ccccc12	-1%	9	-1	12%[10 µM]	-4%	14%
NC(Cc1cnc[nH]1)C(=O)Nc1ccc2ccccc2c1 (stereo not drawn)	x	x	x	x	1%	x
Cc1cc(C(=O)Cn2nnc3ccccc3c2=O)c(C)n1-c1ccccc1F	u	-87*	-2	-106%	-1%	-3%[46.1 µM]
CCOC(=O)c1ccccc1NC(=O)c1c(O)c2ccccc2n(CC)c1=O	u	1	8	u	-5%	6%[46.1 µM]
Cc1sc2nc(C3CC3)nc(SCC(=O)N3CCc4ccccc4C3)c2c1C	7.1µM*	u	-2[1.84 µM]	-8%[10 µM]	8%	u
CCOCCCn1c(=NC(=O)c2ccco2)c(C(=O)OCC)cc2c(=O)n3cccc(C)c3nc21	19%[9.22 µM]	x	x	-1%[10 µM]	x	-21%
O=C1/C(=C/c2ccco2)SC(=S)N1C1CCS(=O)(=O)C1 (stereo not drawn)	4.5µM*	x	x	-98%[10 µM]	x	10%
CC(C)(C)c1nc(SCC(=O)Nc2nc3c(s2)CCCC3)c2ccccc2n1	-8%	-95*	12	-34%	-4%	-28%[46.1 µM]
CCCC/C=C/C(NC(=O)C(C)(C)C)c1ccccc1 (stereo not drawn)	x	x	x	-53%	3%	x
CCCN[C@@H](C)C(=O)Nc1ccccc1C	-6%	x	-4[20.6 µM]	u	-1%[25.6 µM]	x
CCOc1ccc(-n2c(SCc3ccc([N+](=O)[O-])cc3)nnc2-c2ccccc2)cc1	20µM*	-10	15	10%[10 µM]	-3%	u

High-throughput results deposited in PubChem by National Center for Advancing Translational Sciences (NCATS).
